# Measurements: the supplement of paper PMC8728848
# Shown is part of a subset that was picked to be rich in the strongest signals.
# Assays:
# Assay in all cases: glycan array binding signal (z-score within array); higher = stronger binding
# Conditions in all cases: glycan notation: IUPAC condensed, linker removed
# Fuc(a1-2)Gal(b1-4)Glc = target: Fuc(a1-2)Gal(b1-4)Glc
# Summary of the method: (§1)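 Arrays were curated from the Consortium for Functional Glycomics database, 3228 in total, and kept only where the protein sequence was available. Binding is expressed as a within-array Z-score. This score was averaged across arrays of the same protein sequence at different concentrations or buffers and across linkers, and negative values can be read as non-binding.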
# [1] = target: Fuc(a1-2)Gal(b1-4)GlcNAc(b1-2)[Fuc(a1-2)Gal(b1-4)GlcNAc(b1-4)]Man(a1-3)[Fuc(a1-2)Gal(b1-4)GlcNAc(b1-2)Man(a1-6)]Man(b1-4)GlcNAc(b1-4)GlcNAc
# Summary of the method: as §1
# [2] = target: Fuc(a1-2)Gal(b1-4)GlcNAc(b1-3)[Fuc(a1-2)Gal(b1-4)GlcNAc(b1-6)]GalNAc
# Summary of the method: as §1
# [3] = target: Fuc(a1-2)[Gal(a1-3)]Gal(b1-4)[Fuc(a1-3)]Glc
# Summary of the method: as §1
# [4] = target: Fuc(a1-2)[Gal(a1-3)]Gal(b1-4)[Fuc(a1-3)]GlcNAc(b1-3)GalNAc
# Summary of the method: as §1
# [5] = target: Fuc(a1-2)[Gal(a1-4)]Gal(b1-4)GlcNAc
# Summary of the method: as §1
# [6] = target: Fuc(a1-2)[GalNAc(a1-3)]Gal
# Summary of the method: as §1
# [7] = target: Fuc(a1-2)[GalNAc(a1-3)]Gal(b1-3)GlcNAc(b1-3)GalNAc
# Summary of the method: as §1
# [8] = target: Fuc(a1-2)[GalNAc(a1-3)]Gal(b1-4)GlcNAc
# Summary of the method: as §1
# [9] = target: Fuc(a1-2)[GalNAc(a1-3)]Gal(b1-4)GlcNAc(b1-3)Gal(b1-4)GlcNAc(b1-3)Gal(b1-4)GlcNAc
# Summary of the method: as §1
# [10] = target: Fuc(a1-2)[GalNAc(a1-3)]Gal(b1-4)GlcNAc(b1-3)GalNAc
# Summary of the method: as §1
# [11] = target: Fuc(a1-2)[GalNAc(a1-3)]Gal(b1-4)[Fuc(a1-3)]GlcNAc
# Summary of the method: as §1
# Fuc(a1-3)GlcNAc = target: Fuc(a1-3)GlcNAc
# Summary of the method: as §1
# [12] = target: Fuc(a1-3)[Gal(b1-4)]GlcNAc(b1-6)GalNAc
# Summary of the method: as §1
# [13] = target: Fuc(a1-3)[Gal3S(b1-4)]GlcNAc
# Summary of the method: as §1
# [14] = target: Gal(a1-4)Gal(b1-4)GlcNAc(b1-3)Gal(b1-4)Glc
# Summary of the method: as §1
# [15] = target: Gal(b1-3)GlcNAc(b1-3)GalNAc
# Summary of the method: as §1
# [16] = target: Gal(b1-3)GlcNAc(b1-6)Gal(b1-4)GlcNAc
# Summary of the method: as §1
# [17] = target: Gal(b1-3)[Fuc(a1-4)]GlcNAc(b1-3)Gal(b1-4)GlcNAc
# Summary of the method: as §1
# [18] = target: Gal(b1-3)[Neu5Ac(a2-6)]GalNAc
# Summary of the method: as §1
# [19] = target: Gal(b1-4)GlcNAc(b1-3)Gal(b1-3)GalNAc
# Summary of the method: as §1
# [20] = target: Gal(b1-4)GlcNAc(b1-3)Gal(b1-4)GlcNAc(b1-2)Man(a1-3)[Gal(b1-4)GlcNAc(b1-3)Gal(b1-4)GlcNAc(b1-2)Man(a1-6)]Man(b1-4)GlcNAc(b1-4)[Fuc(a1-6)]GlcNAc
# Summary of the method: as §1
# [21] = target: Gal(b1-4)GlcNAc(b1-3)Gal(b1-4)GlcNAc(b1-2)[Gal(b1-4)GlcNAc(b1-3)Gal(b1-4)GlcNAc(b1-6)]Man(a1-6)[Gal(b1-4)GlcNAc(b1-3)Gal(b1-4)GlcNAc(b1-2)Man(a1-3)]Man(b1-4)GlcNAc(b1-4)GlcNAc
# Summary of the method: as §1
# [22] = target: Gal(b1-4)GlcNAc(b1-3)Gal(b1-4)GlcNAc(b1-3)Gal(b1-4)GlcNAc(b1-3)Gal(b1-4)GlcNAc(b1-2)Man(a1-3)[Gal(b1-4)GlcNAc(b1-3)Gal(b1-4)GlcNAc(b1-3)Gal(b1-4)GlcNAc(b1-3)Gal(b1-4)GlcNAc(b1-2)Man(a1-6)]Man(b1-4)GlcNAc(b1-4)[Fuc(a1-6)]GlcNAc
# Summary of the method: as §1
# [23] = target: Gal(b1-4)GlcNAc(b1-3)Gal(b1-4)GlcNAc(b1-3)Gal(b1-4)GlcNAc(b1-3)Gal(b1-4)GlcNAc(b1-3)Gal(b1-4)GlcNAc(b1-2)Man(a1-3)[Gal(b1-4)GlcNAc(b1-3)Gal(b1-4)GlcNAc(b1-3)Gal(b1-4)GlcNAc(b1-3)Gal(b1-4)GlcNAc(b1-3)Gal(b1-4)GlcNAc(b1-2)Man(a1-6)]Man(b1-4)GlcNAc(b1-4)[Fuc(a1-6)]GlcNAc
# Summary of the method: as §1
# [24] = target: Gal(b1-4)GlcNAc(b1-6)[Gal(b1-3)]GalNAc
# Summary of the method: as §1
# Gal3S(b1-3)GlcNAc = target: Gal3S(b1-3)GlcNAc
# Summary of the method: as §1
# [25] = target: Gal3S(b1-4)[Fuc(a1-3)]Glc6S
# Summary of the method: as §1
# Gal3S6S(b1-4)GlcNAc = target: Gal3S6S(b1-4)GlcNAc
# Summary of the method: as §1
# [26] = target: GlcNAc(b1-3)Gal(b1-4)GlcNAc(b1-3)Gal(b1-4)GlcNAc(b1-3)Gal(b1-4)GlcNAc(b1-3)Gal(b1-4)GlcNAc(b1-2)Man(a1-3)[GlcNAc(b1-3)Gal(b1-4)GlcNAc(b1-3)Gal(b1-4)GlcNAc(b1-3)Gal(b1-4)GlcNAc(b1-3)Gal(b1-4)GlcNAc(b1-2)Man(a1-6)]Man(b1-4)GlcNAc(b1-4)[Fuc(a1-6)]GlcNAc
# Summary of the method: as §1
# [27] = target: GlcNAc(b1-3)Gal(b1-4)GlcNAc(b1-6)[Gal(b1-3)]GalNAc
# Summary of the method: as §1
# [28] = target: GlcNAc(b1-3)[GlcNAc(b1-6)]GalNAc
# Summary of the method: as §1
# Kdn(a2-6)Gal(b1-4)GlcNAc = target: Kdn(a2-6)Gal(b1-4)GlcNAc
# Summary of the method: as §1
# [29] = target: Man(a1-2)Man(a1-3)[Man(a1-2)Man(a1-6)]Man
# Summary of the method: as §1
# [30] = target: Man(a1-2)Man(a1-6)[Man(a1-3)]Man(a1-6)[Man(a1-2)Man(a1-2)Man(a1-3)]Man
# Summary of the method: as §1
# [31] = target: Neu5Ac(a2-3)Gal(b1-3)GlcNAc(b1-3)Gal(b1-3)GlcNAc
# Summary of the method: as §1
# [32] = target: Neu5Ac(a2-3)Gal(b1-3)GlcNAc(b1-3)GalNAc
# Summary of the method: as §1
# [33] = target: Neu5Ac(a2-3)Gal(b1-3)GlcNAc(b1-4)Gal(b1-4)Glc
# Summary of the method: as §1
# [34] = target: Neu5Ac(a2-3)Gal(b1-4)GlcNAc(b1-3)Gal(b1-4)GlcNAc
# Summary of the method: as §1
# [35] = target: Neu5Ac(a2-3)Gal(b1-4)GlcNAc(b1-3)Gal(b1-4)GlcNAc(b1-3)Gal(b1-4)GlcNAc(b1-2)Man(a1-3)[Neu5Ac(a2-3)Gal(b1-4)GlcNAc(b1-3)Gal(b1-4)GlcNAc(b1-3)Gal(b1-4)GlcNAc(b1-2)Man(a1-6)]GalNAc
# Summary of the method: as §1
# [36] = target: Neu5Ac(a2-3)Gal(b1-4)[Fuc(a1-3)]GlcNAc(b1-3)GalNAc
# Summary of the method: as §1
# [37] = target: Neu5Ac(a2-6)Gal(b1-4)GlcNAc(b1-2)Man(a1-3)Man(b1-4)GlcNAc(b1-4)GlcNAc
# Summary of the method: as §1
# [38] = target: Neu5Ac(a2-6)Gal(b1-4)GlcNAc(b1-2)[Neu5Ac(a2-6)Gal(b1-4)GlcNAc(b1-6)]Man(a1-6)[Neu5Ac(a2-6)Gal(b1-4)GlcNAc(b1-2)Man(a1-3)][GlcNAc(b1-4)]Man(b1-4)GlcNAc(b1-4)GlcNAc
# Summary of the method: as §1
# Neu5Ac(a2-6)GalNAc = target: Neu5Ac(a2-6)GalNAc
# Summary of the method: as §1
# [39] = target: Neu5Ac(a2-8)Neu5Ac(a2-3)Gal(b1-4)Glc
# Summary of the method: as §1
# [40] = target: Neu5Ac(a2-8)Neu5Ac(a2-3)Gal(b1-4)GlcNAc
# Summary of the method: as §1
# [41] = target: Neu5Ac(a2-8)Neu5Ac(a2-8)Neu5Ac(a2-3)[Gal(b1-3)GalNAc(b1-4)]Gal(b1-4)Glc
# Summary of the method: as §1
# [42] = target: Neu5Ac9Ac(a2-6)Gal(b1-4)GlcNAc
# Summary of the method: as §1
# [43] = target: Neu5Gc(a2-8)Neu5Ac(a2-3)Gal(b1-4)GlcNAc
# Summary of the method: as §1
binder,measurement,setting,value
"CD4 (Rattus norvegicus), P05540 (protein) MCRGFSFRHLLPLLLLQLSKLLVVTQGSTSITAYKSEGESAEFSFPLNLGEESLQGELRWKAEKAPSSQSWITFSLKNQKVSVQKSTSNPKFQLSETLPLTLQIPQVSLQFAGSGNLTLTLDRGILYQEVNLVVMKVTQPDSNTLTCEVMGPTSPKMRLILKQENQEARVSRQEKVIQVQAPEAGVWQCLLSEGEEVKMDSKIQVLSKGLNSGGGSGGGTGGGDLAPQMLRELQETNAALQDVRELLRQQVKEITFLKNTVMECDACGLDRNLPPLAPLGPHPETLVKVKDAEDQLGARVGYIELDLNSGKILESFRPEERFPMMSTFKVLLCGAVLSRIDAGQEQLGRRIHYSQNDLVEYSPVTEKHLTDGMTVRELCSAAITMSDNTAANLLLTTIGGPKELTAFLHNMGDHVTRLDRWEPELNEAIPNDERDTTMPVAMATTLRKLLTGELLTLASRQQLIDWMEADKVAGPLLRSALPAGWFIADKSGAGERGSRGIIAALGPDGKPSRIVVIYTTGSQATMDERNRQIAEIGASLIKHW",glycan array binding signal (z-score),Fuc(a1-2)Gal(b1-4)Glc,1.27
same,glycan array binding signal (z-score),[1],1.76
same,glycan array binding signal (z-score),[2],-0.242
same,glycan array binding signal (z-score),[3],0.448
same,glycan array binding signal (z-score),[4],-0.228
same,glycan array binding signal (z-score),[5],1.9
same,glycan array binding signal (z-score),[6],-0.738
same,glycan array binding signal (z-score),[7],2.41
same,glycan array binding signal (z-score),[8],-0.98
same,glycan array binding signal (z-score),[9],3.72
same,glycan array binding signal (z-score),[10],-0.665
same,glycan array binding signal (z-score),[11],2.67
same,glycan array binding signal (z-score),Fuc(a1-3)GlcNAc,-1.59
same,glycan array binding signal (z-score),[12],0.46
same,glycan array binding signal (z-score),[13],-0.413
same,glycan array binding signal (z-score),[14],3.31
same,glycan array binding signal (z-score),[15],0.109
same,glycan array binding signal (z-score),[16],-1.04
same,glycan array binding signal (z-score),[17],-0.072
same,glycan array binding signal (z-score),[18],-1.09
same,glycan array binding signal (z-score),[19],3.12
same,glycan array binding signal (z-score),[20],2.88
same,glycan array binding signal (z-score),[21],2.6
same,glycan array binding signal (z-score),[22],2.6
same,glycan array binding signal (z-score),[23],2.8
same,glycan array binding signal (z-score),[24],-1.17
same,glycan array binding signal (z-score),Gal3S(b1-3)GlcNAc,-0.868
same,glycan array binding signal (z-score),[25],3.99
same,glycan array binding signal (z-score),Gal3S6S(b1-4)GlcNAc,-0.623
same,glycan array binding signal (z-score),[26],-0.266
same,glycan array binding signal (z-score),[27],-0.267
same,glycan array binding signal (z-score),[28],-0.65
same,glycan array binding signal (z-score),Kdn(a2-6)Gal(b1-4)GlcNAc,-1.16
same,glycan array binding signal (z-score),[29],-0.568
same,glycan array binding signal (z-score),[30],1.05
same,glycan array binding signal (z-score),[31],0.207
same,glycan array binding signal (z-score),[32],-0.719
same,glycan array binding signal (z-score),[33],-1.28
same,glycan array binding signal (z-score),[34],-1.14
same,glycan array binding signal (z-score),[35],3.17
same,glycan array binding signal (z-score),[36],2.77
same,glycan array binding signal (z-score),[37],0.03
same,glycan array binding signal (z-score),[38],-1.55
same,glycan array binding signal (z-score),Neu5Ac(a2-6)GalNAc,-0.467
same,glycan array binding signal (z-score),[39],-0.183
same,glycan array binding signal (z-score),[40],0.265
same,glycan array binding signal (z-score),[41],0.105
same,glycan array binding signal (z-score),[42],0.028
same,glycan array binding signal (z-score),[43],-0.129
